# Tau fluor counter: Counterscreen qHTS for Inhibitors of Tau Fibril Formation, Fluorescence Polarization; tau K18 P301L Alexa594 fluorescence, heparin fibrillization; AID 1463, 2008; Potency, µM (highest dose often 57.7 µM), for the others: top-dose activity change, negative = decrease; 280,000 compounds, 0.93% hits; further: potency means the concentration at half of the fitted maximal effect; nearly all actives have a fitted effect of over 55% in size
#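 Human K18 P301L tau (15 uM unlabeled plus 0.24 uM Alexa 594-labeled, final) in 100 mM sodium acetate pH 7 was mixed with compound and 20 uM heparin and incubated 6 hr at 37 C.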
# FBPA coupling cs: qHTS Assay for Inhibitors of Fructose-1,6-bisphosphate Aldolase from Giardia Lamblia: Coupling assay counterscreen; activity change, negative = inhibition, % at 58.2 µM, hits read low; coupling enzyme system counterscreen, AmpLite Red fluorescence; 290,000 compounds, 0.67% hits; in the data active means activity change below about -30%
#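 Activity here indicates interference with the coupling reaction, not aldolase inhibition. Compounds at 57.5 uM final met coupling enzymes for 10 min at RT; substrate and AmpLite Red detection followed, with a 525/598 nm fluorescence read after 20 min.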
# Tau FP inhib: qHTS for Inhibitors of Tau Fibril Formation, Fluorescence Polarization; K18 P301L tau heparin fibrillization, Alexa594 FP, 6 h; Potency, µM (highest dose often 57.7 µM), inactives show top-dose activity, negative = inhibition, usual class: inhibitors; 280,000 compounds, 0.39% hits; AID 1468, 2008; further: potency means the concentration at half of the fitted maximal effect; nearly all actives have a fitted effect of over 55% in size
# Target sequence (P10636 561-689 P618L limits assumed): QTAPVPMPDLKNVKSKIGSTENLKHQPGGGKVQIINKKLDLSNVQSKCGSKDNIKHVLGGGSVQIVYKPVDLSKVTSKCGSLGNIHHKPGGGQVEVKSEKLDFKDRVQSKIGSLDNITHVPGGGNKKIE
#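 FP of Alexa 594-tau after heparin (20 uM) induction. Substrate: human K18 P301L, 15 uM unlabeled, 0.24 uM labeled. Buffer 100 mM sodium acetate pH 7. 6 hr, 37 C.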
# Sfp PPTase inh: qHTS Assay for Inhibitors of Bacillus subtilis Sfp phosphopantetheinyl transferase (PPTase); Biochemical Sfp PPTase activity, qHTS; 310,000 compounds, 3.5% hits; AID 1490, 2009; Potency, µM, for inactives: largest response in the series, negative = inhibition, usual class: inhibitors;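 further: the enzyme is Sfp with the accession as filed and its product quenches rhodamine fluorescence; potency means the concentration at half of the fitted maximal effect; 0% = enzyme reaction without inhibitor and -100% = no enzyme wells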
#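 Sfp 15 nM + cpd, 15 min RT; start w/ rhodamine-CoA 5 uM, BHQ-2-YbbR 12.5 uM (final); 50 mM Hepes pH 7.6, 10 mM MgCl2, 0.01% NP-40, 0.01% BSA; read 525/598 nm at 0 and 30 min.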
# G9a block: qHTS Assay for Inhibitors of Histone Lysine Methyltransferase G9a. Histone-lysine N-methyltransferase EHMT2 (Homo sapiens), Q96KQ7. G9a H3K9 monomethylation, AlphaScreen, 2 h. Potency, µM (doses to about 102 µM), for inactives: top-dose activity, negative = inhibition, usual class: inhibitors. 350,000 compounds, 8.8% hits; further: potency means the concentration at half of the fitted maximal effect; nearly all actives have a fitted effect of over 75% in size
# Target sequence (Q96KQ7 913-1193 limits assumed): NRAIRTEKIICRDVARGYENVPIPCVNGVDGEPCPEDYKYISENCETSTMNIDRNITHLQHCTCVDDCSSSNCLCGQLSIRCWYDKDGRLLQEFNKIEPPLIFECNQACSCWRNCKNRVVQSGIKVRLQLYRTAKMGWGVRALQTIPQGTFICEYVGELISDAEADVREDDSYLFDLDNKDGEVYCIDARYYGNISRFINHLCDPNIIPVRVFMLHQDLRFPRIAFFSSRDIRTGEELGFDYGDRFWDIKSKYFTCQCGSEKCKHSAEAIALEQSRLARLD
#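 AlphaScreen detection with an anti-monomethyl H3K9 antibody quantified product after a 2 h room-temperature reaction containing 500 nM biotinylated H3K9 peptide, 20 µM SAM and 20 nM enzyme, which had been preincubated 15 min with compound.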
# Tau ThT inhib: qHTS for Inhibitors of Tau Fibril Formation, Thioflavin T Binding; Microtubule-associated protein tau (Homo sapiens), P10636; Potency, µM (highest dose often 57.4 µM), without a hit: at the top dose activity, negative = inhibition, actives largely listed as inhibitors; recombinant tau K18 P301L (four-repeat tau fragment), heparin-induced fibrillization, ThT fluorescence; 270,000 compounds, 2.1% hits; AID 1460, 2008; further: potency means the concentration at half of the fitted maximal effect; nearly all actives have a fitted effect of over 55% in size
#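 Heparin-induced fibrillization of the P301L-mutant K18 repeat-domain fragment of human tau was followed by ThT binding in quantitative high-throughput format.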
# Numbers without * were called inactive; ? = inconclusive; . = no result given; [ ] = dose if it differs, or a comment. Compounds with a hit are over-represented: about 11% of the library has one in this group of screens. Unless noted, the call rests on the fitted dose curve; in most records, active means well fitted curve in the direction sought with a large enough effect; inconclusive means small, poorly fitted or top-dose-only effect, or another doubt; inactive means no such curve, though single readings can be large; an effect the other way counts as inactive or inconclusive. Unless noted, on the % scale 0 is the no-effect control and ±100 the full control effect.
SMILES,Tau fluor counter,FBPA coupling cs,Tau FP inhib,Sfp PPTase inh,G9a block,Tau ThT inhib
O=C(NC(=S)N1CCCCC1)c1cccs1,3%,0,-8%,-15%,?,2%
CCOC(=O)CN1c2ccccc2NC(=O)CC1C (centres undefined),0%,-2,1%,15%,45µM*,4%
Cc1nc2c(=O)[nH]c(=S)n(C)c2nc1C,0%,-4,-15%,4.5µM*,7.1µM*,?
Nc1nc(CN2CCN(c3ccc(F)cc3)CC2)nc(N2CCCc3ccccc32)n1,-14%,-1,1%,4%,40µM*,?
CCOc1cccc2sc(NC(=O)c3ccc(S(=O)(=O)N4CCCc5ccccc54)cc3)nc12,-4%,.,?,.,14%[59 µM],16%
COc1ccc(C2=C(Nc3ccc(C)c(C)c3)c3ccccc3C2=O)cc1,?,.,?,.,?,-11%
O=C(c1ccccn1)N1N=C2/C(=C/c3ccccc3)CCCC2C1c1ccccc1 (centres undefined),-4%,8,-12%,-33%,?,-17%
Cc1ccc(-n2c(=O)c3c4c(sc3n3c(=S)[nH]nc23)CCC4)cc1,-13%,1,5%,-2%,2.8µM*,-13%
Cc1ccc2c(CNC3CCC(C)CC3)c(C(=O)O)n(Cc3cccc(F)c3)c2c1 (centres undefined),-8%,.,-4%,.,-32%[59 µM],-3%
CCOC(=O)c1c(NC(=O)COC)sc2c1CCCC2,-23%,4,-1%,7%,6%[12.7 µM],?
CCc1ccccc1N/N=C(/C)c1c(O)cc(C)oc1=O,-4%,0,-1%,12%,3.5µM*,-17%
O=S(=O)(CCCc1ccccc1)c1ncn[nH]1,3%,1,1%,4%,-8%,3%
COc1cc(CNCCSc2nnnn2C)cc(Br)c1OCc1ccc(F)cc1,-25%,-6,-1%,14µM*,-39%[2.33 µM],?
O=S(=O)(c1ccccc1)N1CCC(N2CCN(c3ccccc3)CC2)CC1,2%,-1,-15%,16%,-6%[59 µM],5%
N#C/C(=C(/O)c1ccc([N+](=O)[O-])cc1)c1nnc2n1CCCCC2,-6%,1,-2%,-8%,50µM*,-7%
Clc1ccc2c(c1)c1ccccc1n2CN1CCOCC1,?,-21,-10%,-12%,44%,23%
O=C1CN(C(=O)CNCc2cccc(Cl)c2)c2ccccc2N1,-11%,0,-1%,-19%,11µM*,-10%
CCCN(CCC)c1ccc(C2N=C(N)Nc3nc4ccccc4n32)cc1 (centres undefined),?,.,-4%,.,?,?
Cc1ccccc1OCC(=O)Nc1cccc(Cl)c1C,.,0,.,11%,.,.
CNC(=O)C1(C(F)(F)F)C/C(=C\CCO)CCCO1 (centres undefined),.,0,.,21%,-13%,.
Cc1sc(N)nc1-c1ccc(Oc2ccccc2)cc1,.,-8,.,0%,?,.
COc1ccccc1NS(=O)(=O)c1cc(NC(=O)c2cc[n+]([O-])cc2)ccc1N1CCCC1,?,0,-2%,11µM*,?,?
CCN1CCN(c2ccc(S(=O)(=O)N3CCCCC3)cc2NC(=O)c2sccc2C)CC1,.,.,.,.,2.2µM*,.
CC(=O)c1ccc([N+](=O)[O-])cc1,.,.,.,.,10%[0.501 µM],.
COC(=O)c1c(NC(=O)COc2cc(C)c(Cl)c(C)c2)sc2c1CCCC2,-7%,.,?,.,7.1µM*,?
SMILES,Tau fluor counter,FBPA coupling cs,Tau FP inhib,Sfp PPTase inh,G9a block,Tau ThT inhib
Cc1ccc(Nc2nc(-c3cccs3)cs2)nc1,22µM*[quencher],0,-9%,?,?,16µM*
CCCCn1c(-c2sccc2C)n[nH]c1=S,0%,-3,-4%,-25%,7.9µM*,-6%
CCOc1ccc(CCNC(=O)CS(=O)Cc2nc(-c3ccccc3Cl)oc2C)cc1OCC (centres undefined),.,.,.,17%,8%,.
O=C(COC(=O)c1ccccc1OC(F)F)Nc1ccc2[nH]c(=O)[nH]c2c1,.,.,.,.,40µM*,.
N#C/C(=C/c1cccn1-c1cccc(C(=O)O)c1)c1ccc(Cl)cc1,-16%,16,-5%,9%,?,-17%
Cc1ccc(NC(=O)CSc2nc(=O)n(CCN3CCOCC3)c3c2CCC3)c(C)c1,1%,.,-2%,.,?,-4%
Cc1ccc(NC(=O)COc2ccccc2C(=O)Nc2ccccc2)cc1Cl,?,0,4.5µM*,-4%,1%[59 µM],-1%
COc1ccc2c(c1)-c1c(sn(-c3ccccc3)c1=S)C(C)(C)N2,14µM*[quencher],-4,?,-5%,28µM*,?
Cc1ccc(S(=O)(=O)N2CCN(CC(=O)NCC3(N4CCOCC4)CCCCC3)CC2)cc1,.,.,.,.,45µM*,.
Cc1ccc(C)c(NC(=S)NC(NC(=O)N(C)C)C(Cl)(Cl)Cl)c1 (centres undefined),0%,0,4%,10%,4.5µM*,-8%
COC(=O)C[C@H](NC(=O)[C@H](C)NC(=O)[C@@H](NC(=O)OCc1ccccc1)C(C)C)C(=O)CF,3%,.,-2%,29%,37%[59 µM],-3%
COc1ccc(-c2nc(C)c(CCNC(=O)c3ccc(F)c(F)c3)s2)cc1,?,.,?,.,12%[59 µM],?
CCOC(=O)CNC(=O)COc1coc(CN2CCN(Cc3ccccc3)CC2)cc1=O,.,.,.,9%,19%[0.501 µM],.
NS(=O)(=O)c1ccc(Nc2ccccc2)c([N+](=O)[O-])c1,-10%,-1,2%,27%,?,?
Cc1ccc(-c2onc(C)c2C)cc1S(=O)(=O)NC1CCCCC1,-21%,.,4%,.,6%[59 µM],-9%
CCOc1ccc(N=C/C=C/c2ccccc2)c(O)c1,?,-32*,?,50µM*,50µM*,4.5µM*
